MCF10A rereplic = induces DNA re-replication in MCF 10a normal breast cells; MCF 10A DNA re-replication, Hoechst nuclear intensity, 48 h; Potency, µM (doses to about 46.1 µM), for inactives: at the highest dose activity, positive = re-replication, hits mostly activators; 2.9% of 350,000 active; also: potency is read from the fitted curve at half-maximal effect; % of control where 0% means no effect; nearly all actives have a fitted effect of over 50% in size
IL1B secr inh = inhibitors of inflammasome signaling (IL-1 beta secretion). THP-1 LPS/ATP IL-1B secretion, AlphaLISA, 16 h; stronger effect = lower value. activity change, % at 57.5 µM. 4.7% of 360,000 active; in the data active = activity change below about -50%; inconclusive = mostly about -30% to -49%; also: % is scaled to controls: 0 for no effect and ±100 for the full control effect
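Secreted IL-1B measured by AlphaLISA bead assay after 16 h compound exposure of THP-1 cells; compounds (final up to 57.5 uM) added 1 h before LPS (250 ng/mL) and ATP (1.25 mM) stimulation; lower signal means less secretion.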
Chronic BCR inh = chronic active BCR signaling inhibition. AID 493014. 0.05% of 340,000 active. Potency, µM (doses to about 46.1 µM), for inactives: at the top dose activity change, negative = inhibition, most hits filed as inhibitors. ABC-DLBCL IkBa-CBG/CBR reporter, luminescence ratio, 4 h; active = well fitted inhibition curve with a large enough effect in the signal ratio, with a control signal flat, not every such curve was filed as active; inconclusive = small, poorly fitted or top-dose-only effect, or effect the other way, or a change in a side signal; the % refers to the signal ratio;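 also: potency is read from the fitted curve at half-maximal effect; plate controls were basal doxycycline-induced cells for no effect and cells given 10 µM MG132 for full effect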
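Concentration-response series (up to 46 uM) were applied to TMD8 dual-reporter cells for 4 h at 37C with doxycycline. Green/red ratio, after filter-overlap correction, defined %Activity; red signal alone was normalised to basal cells and zero luminescence.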
TDP1 cell CPT = DT40-hTDP1 cell growth loss with CPT; chicken DT40 Tdp1-/-;hTDP1 cells + 20 nM CPT, ATP luminescence, 48 h; Potency, µM (highest dose often 46.2 µM), for the others: at the highest dose activity change, negative = growth inhibition, usual class: inhibitors; 12% of 420,000 active; AID 686979; also: potency is read from the fitted curve at half-maximal effect; % is scaled to controls: 0 for no effect and ±100 for the full control effect; nearly all actives have a fitted effect of over 55% in size
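Cell growth measured by CellTiter-Glo luminescence after a minimum 48 h, 37 C compound exposure with 20 nM CPT in Tdp1-knockout DT40 cells stably expressing hTDP1, seeded 400/well; qHTS titration format.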
DT40 TDP1 no CPT = qHTS for Inhibitors of human tyrosyl-DNA phosphodiesterase 1 (TDP1): qHTS in cells in absence of CPT; DT40 Tdp1-/- hTDP1 cells, no CPT, ATP luminescence, 48 h; AID 686978, 2013; Potency, µM (titrated, usually from 46.2 µM), inactives show at the top dose activity change, negative = growth inhibition, most hits filed as inhibitors; 15% of 420,000 active; also: potency is read from the fitted curve at half-maximal effect; % is scaled to controls: 0 for no effect and ±100 for the full control effect; nearly all actives have a fitted effect of over 55% in size
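DT40 Tdp1-/-;hTDP1 cells, no CPT (DMSO vehicle only), 400 cells/well; compounds pin-transferred; ≥48 hr, 37 °C; CellTiter-Glo 30 min RT dark, luminescence read.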
SW480 rerep = induces DNA re-replication in SW480 colon adenocarcinoma cells. SW480 DNA re-replication, Hoechst DNA content imaging, 48 h. Potency, µM (highest dose often 46.1 µM), inactives show at the top dose re-replication activation, usual class: activators. 1.8% of 340,000 active. AID 624297; also: potency is read from the fitted curve at half-maximal effect; % of control where 0% means no effect; nearly all actives have a fitted effect of over 55% in size
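Treated cells incubate 48 hr (37 C, 5% CO2), are stained 40 min with Hoechst, and nuclear fluorescence is enumerated; a rise in nuclei with high DNA signal marks re-replication.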
The depositor's hits bear a star; [ ] = dose if it differs, or a comment. An excerpt weighted towards active compounds, which were near 19% of everything screened. Unless noted, calls follow the shape of the dose curve; as a rule, active = well fitted curve in the direction sought with a large enough effect; inconclusive = small, poorly fitted or top-dose-only effect, or another doubt; inactive = no such curve, though single readings can be large; an effect the other way counts as inactive or inconclusive.

What do the screens show for `CCOC(=O)c1c(C)[nH]c(CCC(=O)Nc2cc(C)ccc2OC)c1C`?
TDP1 cell CPT: inconclusive; DT40 TDP1 no CPT: 16.4µM*

Results for Cc1ccc(CNC(=O)CN2C(=O)CSc3ccc(S(=O)(=O)N4CCC(C)CC4)cc32)cc1 ?
MCF10A rereplic: 8.0%; IL1B secr inh: inconclusive; Chronic BCR inh: inconclusive; TDP1 cell CPT: inconclusive; DT40 TDP1 no CPT: -17.1%; SW480 rerep: -6.8%

Results for Cc1ccc2c(c1)c1c(c(=O)n(-c3ccccc3C)c(=O)n1Cc1cccc(F)c1)n2C ?
TDP1 cell CPT: 13µM*; DT40 TDP1 no CPT: 9.2µM*

How did Cc1ccc(N/N=C2\CS(=O)(=O)N(C)c3ccsc32)cc1 do in these assays?
MCF10A rereplic: 2.4%; IL1B secr inh: -8.6; Chronic BCR inh: inconclusive; TDP1 cell CPT: inconclusive; DT40 TDP1 no CPT: inconclusive; SW480 rerep: 28.1%

What do the screens show for `COC(=O)N1CCC2(CCN(Cc3ccccc3)CC2)CC1`?
TDP1 cell CPT: 0.3%; DT40 TDP1 no CPT: -6.6%

How did Cc1ccc(S(=O)(=O)C[C@@H]2OC[C@H](C)N2S(=O)(=O)c2ccc(C)cc2)cc1 do in these assays?
IL1B secr inh: 0.0; TDP1 cell CPT: inconclusive; DT40 TDP1 no CPT: inconclusive

What do the screens show for `O=C(Cc1cccs1)Nc1nc2ccccc2s1`?
MCF10A rereplic: inconclusive; IL1B secr inh: -4.3; Chronic BCR inh: inconclusive; TDP1 cell CPT: inconclusive; DT40 TDP1 no CPT: 14.6µM*; SW480 rerep: -3.4%

What do the screens show for `Cc1noc(C)c1C(=O)NCCc1c(C)[nH]c2ccccc12`?
MCF10A rereplic: -27.8%; IL1B secr inh: 20.9; Chronic BCR inh: 2.0%; TDP1 cell CPT: 9.6%; DT40 TDP1 no CPT: -0.3%; SW480 rerep: -20.0%

Results for CCN(CC(=O)Nc1c(F)cccc1F)C(=O)C1CCN(c2ncnc3sc(C)c(C)c23)CC1 ?
MCF10A rereplic: 16.6%; IL1B secr inh: -17.0; Chronic BCR inh: -1.5%; TDP1 cell CPT: 20.6µM*; DT40 TDP1 no CPT: 18.4µM*; SW480 rerep: 2.7%

What do the screens show for `CC(C)(C)OC(=O)NCCCCc1cn(CC(=O)N2CCN(C(=O)OC(C)(C)C)CC2)nn1`?
MCF10A rereplic: 24.9%; IL1B secr inh: 0.0; Chronic BCR inh: 9.1%; TDP1 cell CPT: inconclusive; DT40 TDP1 no CPT: inconclusive; SW480 rerep: -11.6%

What do the screens show for `COCCN1CCc2nc(SCC(=O)Nc3ccc(Br)cc3)[nH]c(=O)c2C1`?
TDP1 cell CPT: -1.4%; DT40 TDP1 no CPT: 0.5%

Results for Cc1cccc(C)c1NC(=O)c1cc(S(=O)(=O)N2CCc3ccccc3C2)ccc1F ?
Chronic BCR inh: 11.8%; TDP1 cell CPT: 18.4µM*; DT40 TDP1 no CPT: inconclusive

How did N#Cc1c(N)n(CCNC(=O)c2ccc(Cl)cc2)c2nc3ccccc3nc12 do in these assays?
MCF10A rereplic: 18.4µM*; IL1B secr inh: -58.0*; Chronic BCR inh: 0.1%; TDP1 cell CPT: -1.0%; DT40 TDP1 no CPT: inconclusive; SW480 rerep: inconclusive

How did C[C@H](CO)N1C[C@H](C)[C@@H](CN(C)S(=O)(=O)c2ccccc2)Oc2ccc(NC(=O)Nc3ccccc3)cc2C1=O do in these assays?
MCF10A rereplic: -13.0%; IL1B secr inh: 123.3; Chronic BCR inh: 1.0%; TDP1 cell CPT: -90.7%; DT40 TDP1 no CPT: inconclusive; SW480 rerep: -2.4%

Results for O=C(NCCc1ccccc1)c1cc(Sc2ccc(F)cc2F)nc2ccccc12 ?
Chronic BCR inh: 0.4%; TDP1 cell CPT: inconclusive; DT40 TDP1 no CPT: inconclusive

Results for OC(c1ccc(-c2ccccc2)cc1)c1ncc(-c2ccccc2)[nH]1 (configuration not stated) ?
IL1B secr inh: 17.3; TDP1 cell CPT: inconclusive; DT40 TDP1 no CPT: inconclusive

What do the screens show for `O=C(NCCS(=O)(=O)N1CCN(c2cccc(Cl)c2)CC1)c1ccco1`?
MCF10A rereplic: -0.7%; IL1B secr inh: -0.9; Chronic BCR inh: -8.0%; TDP1 cell CPT: -10.2%; DT40 TDP1 no CPT: inconclusive; SW480 rerep: -1.7%

What do the screens show for `CCOC(=O)N1CCN(Cc2ccc3ccccc3c2)CC1`?
MCF10A rereplic: -7.7%; IL1B secr inh: 6.7; Chronic BCR inh: -2.3%; TDP1 cell CPT: -12.6%; DT40 TDP1 no CPT: inconclusive; SW480 rerep: -5.9%

Results for CC(C)NC(=O)C(c1ccc(F)cc1)N(C(=O)CCC(=O)Nc1ccccn1)c1cccc(F)c1 (configuration not stated) ?
MCF10A rereplic: 30.1%; IL1B secr inh: -19.2; Chronic BCR inh: -5.9%; TDP1 cell CPT: inconclusive; DT40 TDP1 no CPT: -12.4%; SW480 rerep: 4.8%

Results for CC1(C(=O)NS(=O)(=O)c2cccs2)CCN1C(=O)CC1CCCCC1 (configuration not stated) ?
IL1B secr inh: 40.9; TDP1 cell CPT: -4.7%; DT40 TDP1 no CPT: 4.3%

How did C[C@H]1CN([C@@H](C)CO)S(=O)(=O)c2ccc(C#CC(C)(C)O)cc2O[C@H]1CN(C)Cc1ccccc1 do in these assays?
IL1B secr inh: -26.7; TDP1 cell CPT: 18.4µM*; DT40 TDP1 no CPT: 23.1µM*

Results for Oc1ccc(N=Nc2cccc(C(F)(F)F)c2)cc1C=Nc1ccc(N2CCOCC2)cc1 ?
MCF10A rereplic: 5.8µM*; IL1B secr inh: 41.7; Chronic BCR inh: inconclusive; TDP1 cell CPT: 23.1µM*; DT40 TDP1 no CPT: 18.4µM*; SW480 rerep: inconclusive

What do the screens show for `CC1CCN(CC(O)CN2c3ccccc3Sc3ccccc32)CC1` (configuration not stated)?
MCF10A rereplic: 5.4%; IL1B secr inh: 0.0; Chronic BCR inh: inconclusive; TDP1 cell CPT: inconclusive; DT40 TDP1 no CPT: 18.4µM*; SW480 rerep: 3.2%

Results for C1=Cc2ccccc2/C1=C/c1ccc(/C=C2\C=Cc3ccccc32)cc1 ?
TDP1 cell CPT: 8.4%; DT40 TDP1 no CPT: 5.7%

Results for CCc1cccc(NC(=O)COC(=O)c2cn(CC)c3nc(C)ccc3c2=O)c1 ?
TDP1 cell CPT: -10.6%; DT40 TDP1 no CPT: inconclusive

What do the screens show for `COCCCNc1ncnc2sc3c(c12)CCC(C)C3` (configuration not stated)?
MCF10A rereplic: 23.6%; IL1B secr inh: -8.5; Chronic BCR inh: 19.8%; TDP1 cell CPT: inconclusive; DT40 TDP1 no CPT: 23.1µM*; SW480 rerep: 8.3%
